Experimental data taken from PubChem BioAssay (NCATS).
Results filed as inconclusive are left out. Where a call stands in place of a potency, no number is given. The source made the active and inactive calls. Calls follow the shape of the dose curve; as a rule, active = well fitted inhibition curve with a large enough effect; inconclusive = small, poorly fitted or top-dose-only effect; inactive = flat fitted curve, though single readings scatter.

Each compound was assayed against Calcium and integrin-binding protein 1 (Homo sapiens) (UniProt Q99828) (assay: Primary qHTS for Identification of Calcium Integrin Binding Protein 1 (CIB1) Competitor (AID 1508620; also: top concentration of the series differs between compounds)). Conditions: CIB1-GST / FITC-alphaIIb peptide fluorescence polarization; series mostly up to 114 µM.
Procedure, shortened: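 Fluorescence polarization competition: GST-tagged CIB1 (1 uM final) preincubated with compound 15 min at room temperature, then FITC-labelled alphaIIb peptide (100 nM final) added. After 15 min at room temperature, polarization read at Ex 480/Em 540.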

Chain of Calcium and integrin-binding protein 1 (Homo sapiens) (Q99828 whole entry, looked up): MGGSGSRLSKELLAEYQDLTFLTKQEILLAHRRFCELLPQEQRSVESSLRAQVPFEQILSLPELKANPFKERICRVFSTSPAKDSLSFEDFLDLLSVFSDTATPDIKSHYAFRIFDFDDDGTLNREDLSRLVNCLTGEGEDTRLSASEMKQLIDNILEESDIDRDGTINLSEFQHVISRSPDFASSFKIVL

Q: Which Potency does the source give for `O=C(NC[C@H](O)CN1CCc2ccccc2C1)c1ccnc(NC2CCC2)c1` here?
A: inactive

Q: How did the Potency turn out when `COc1cc2nc(N3CCN(C(=O)COc4c(OC)cccc4C(C)C)CC3)nc(N)c2cc1OC` was run?
A: inactive

Q: For `CCC(C)C1NC(=O)C(Cc2ccccc2)NC(=O)C(CCCCCC(=O)C(O)CO)NC(=O)C2CCCCN2C1=O` (centres undefined), which Potency is on record?
A: inactive

Q: How did the Potency turn out when `O=C(O)c1cccc(-c2ccc(-c3cn(C(=O)N4CCCCC4Cc4ccccc4)nn3)cc2)c1` (centres undefined) was run?
A: inactive

Q: With `CO[C@H]1C[C@@H]2CC[C@@H](C)[C@@](O)(O2)C(=O)C(=O)N2CCCC[C@H]2C(=O)O[C@H]([C@@H](C)C[C@@H]2CC[C@@H](O)[C@H](OC)C2)CC(=O)[C@H](C)/C=C(\C)[C@@H](O)[C@@H](OC)C(=O)[C@H](C)C[C@H](C)/C=C/C=C/C=C/1C` as the compound, how does the Potency read?
A: inactive

Q: How did the Potency turn out when `CC(C)n1cnc2c(-c3cnc(N)nc3)nc(N3CCOCC3)nc21` was run?
A: inactive

Q: Which Potency does the source give for `C=C1CC[C@@H]2[C@](C)(CO)[C@H](O)CC[C@@]2(C)[C@@H]1CC(O)C1=CCOC1=O` (some centres undefined) here?
A: inactive

Q: `C/C=C(\C)C(=O)OC1C(C)C2(O)C(C=C(CO)CC3(O)C(=O)C(C)=CC32)C2C(C)(C)C12OC(C)=O` (centres undefined) was tested. Which Potency did it give?
A: inactive

Q: For `COC1CC(=O)C23C(=O)NC(CC(C)C)C2C(C)C(C)=CC3/C=C(\C)CCCC1O` (centres undefined), which Potency is on record?
A: inactive

Q: Which Potency does the source give for `COc1ccc(S(=O)(=O)Nc2cc(Cl)cc(Cl)c2OC)cc1N1CCNCC1` here?
A: inactive

Q: How did the Potency turn out when `O=C(NCCCc1ccccc1)c1cccc(-c2cc(O)c3ncccc3c2)c1` was run?
A: inactive

Q: How did the Potency turn out when `C=C[C@H](/C=C\c1ccc(O)cc1)c1ccc(O)cc1` was run?
A: inactive

Q: Which Potency does the source give for `C/C=C/C=C/C(=O)O[C@@H]1C=C2COC(=O)[C@]2(O)[C@@]2(C)CCCC(C)(C)[C@H]12` here?
A: inactive

Q: For `C=C(C=O)[C@]1(O)C[C@@]2(C)C(=CC1=O)C=C[C@H](OC(=O)/C=C/C=C/[C@H](C)CC)[C@@H]2C`, which Potency is on record?
A: inactive

Q: Which activity change, negative = inhibition does the source give for `CC(=O)O[C@@H]1C[C@]2(C)[C@@]3(CCC4[C@@]5(C)CC[C@H](O[C@@H]6O[C@H](C(=O)O)[C@@H](O)[C@H](OC7OC(CO)C(O)C(O)[C@H]7O[C@@H]7O[C@@H](C)[C@H](O)[C@@H](O)[C@H]7O[C@@H]7OC[C@](O)(CO)[C@H]7O)[C@H]6OC6OC(CO)C(O)C(O)C6O)C(C)(C)C5CC[C@]42C)OC[C@@]12CCC(C)(C)CC23` (some centres undefined) here?
A: -0.726% [at 12.4 µM] (inactive)

Q: With `CNS(=O)(=O)c1ccccc1Nc1nc(Nc2ccc(N3CCN(C)CC3)cc2OC)ncc1Br` as the compound, how does the Potency read?
A: inactive

Q: For `CNc1nc(NCc2ccc(NS(C)(=O)=O)cc2Cl)cc(-c2ccccn2)n1`, which Potency is on record?
A: inactive

Q: Which Potency does the source give for `CN(C)CCC(CSc1ccccc1)Nc1ccc(S(=O)(=O)NC(=O)c2ccc(N3CCN(Cc4ccccc4-c4ccc(Cl)cc4)CC3)cc2)cc1[N+](=O)[O-]` (centres undefined) here?
A: inactive

Q: How did the Potency turn out when `Cc1ccc(C)c(NS(=O)(=O)c2cc(C(=O)Nc3ccccc3-c3ccccc3)ccc2C)c1` was run?
A: inactive

Q: How did the Potency turn out when `COc1ccc2cc3c(NC(=O)c4ccco4)nn(C)c3nc2c1` was run?
A: inactive

Q: `CC(=O)[C@H]1CC[C@H]2[C@@H]3CC=C4C[C@@H](OS(=O)(=O)O)CC[C@]4(C)[C@H]3CC[C@]12C` was tested. Which Potency did it give?
A: inactive

Q: With `Cc1cc(C)cc(-c2cnc3cc(Cl)c(-c4cccc(O)c4)cc3c2OCCCN)c1` as the compound, how does the Potency read?
A: inactive

Q: How did the Potency turn out when `CC(C)n1c(=O)c(C(=O)NC2CC3CCC(C2)N3C[C@@H](O)CN(C)S(C)(=O)=O)cc2ccccc21` (some centres undefined) was run?
A: inactive

Q: How did the Potency turn out when `COc1cccc(CN(C(=O)CC(C)(C)C)[C@H]2C[C@H](C(=O)N3CCNCC3)N(Cc3ccc4c(c3)OCO4)C2)c1` was run?
A: inactive

Q: With `CN(C)C(=O)C(=O)c1cn(C)c2cc(Cl)c(C(=O)N3CCC(Cc4ccc(F)cc4)CC3)cc12` as the compound, how does the Potency read?
A: inactive

Q: `COc1ccc(N(C(=O)Nc2c(C)cccc2C)c2cc(Nc3ccc(N4CCN(C)CC4)cc3)ncn2)c(OC)c1` was tested. Which Potency did it give?
A: inactive

Q: How did the Potency turn out when `COc1cc2nc(N3CCN(C(=O)c4ccco4)C4CCCCC43)nc(N)c2cc1OC` (centres undefined) was run?
A: inactive

Q: With `CCC/C=C/C=C/C1CC(O)C2(O)C(=O)OCC12` (centres undefined) as the compound, how does the Potency read?
A: inactive

Q: For `CCC(C)C(=O)Oc1cc(C)ccc1C1(COC(=O)C(C)C)CO1` (centres undefined), which Potency is on record?
A: inactive

Q: For `C=C1C(=O)O[C@@H]2/C=C(\CO)CC/C=C(/C=O)C[C@@H](O)[C@@H]12`, which Potency is on record?
A: inactive

Q: For `C/C=C(\C)[C@@H]1C(C)=C[C@@H]2[C@H]([C@@H]1/C=C/C=C/C(=O)O)[C@@H](C)CC[C@@H]2O`, which Potency is on record?
A: inactive

Q: With `COc1cc(CCc2ccc(OCC=C(C)C)cc2)cc(OC)c1OC` as the compound, how does the Potency read?
A: inactive

Q: Which Potency does the source give for `NC(=O)N1CCC(CC(=O)N2CCC(C3c4ncc(Br)cc4CCc4cc(Cl)cc(Br)c43)CC2)CC1` (centres undefined) here?
A: inactive

Q: How did the Potency turn out when `C=C(C)C1CCC2(C(=O)O)CCC3(C)C(CCC4C5(C)C(C=O)C(O)C(C)(C)C5CCC43C)C12` (centres undefined) was run?
A: inactive

Q: How did the Potency turn out when `O=C(NCc1nc2ccccc2c(=O)n1-c1ccc(F)cc1)Nc1ccc(Cl)c(C(F)(F)F)c1` was run?
A: inactive

Q: `CN1C(=O)c2sccc2N(C)c2nc(Nc3ccc(S(N)(=O)=O)cc3)ncc21` was tested. Which Potency did it give?
A: inactive

Q: Which Potency does the source give for `O=C(O)c1cc(N(Cc2ccc(C3CCCCC3)cc2)C(=O)c2ccc(Oc3ccccc3)cc2)ccc1O` here?
A: inactive

Q: For `COC(=O)c1ccnc(-c2cc(C(=O)Nc3ccc(C4(N)CC4)cc3)ccn2)c1`, which Potency is on record?
A: inactive

Q: `C=C1C(=O)OC2CC(C)C(CCC(C)O)=CCC12` (centres undefined) was tested. Which Potency did it give?
A: inactive
